Among the test systems are NCI-H23 lung; NCI-H226 lung; NCI-H322M lung; HOP-62 NSCLC; NCI-H460 lung; HOP-92 NSCLC; NCI-H522 lung; A549/ATCC NSCLC; 786-0 renal; COLO 205 colon; DU-145 prostate; K-562 leukemia; MALME-3M melanoma; MDA-MB-231 breast; RXF 393 renal; SF-268 CNS; SF-295 CNS; SF-539 CNS; UACC-257 melanoma; M14 melanoma.
What all share (assay): NCI-60 one-dose screen, 48 h (100 = growth as untreated, 0 = no growth, -100 = all killed)
What all share (conditions): 10 µM unless noted

In PubChem BioAssay (NCI) one finds growth data, which are given here for eight molecules.

About 83,000 compounds went through this panel and 20% of them were active in at least one assay; those are over-represented in the sample as a whole.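 Single-concentration screen, 48 h exposure, 96-well plates. Endpoint: percent growth. Below 10 = active.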 A number with no mark means an inactive call. The source made the active and inactive calls.

With `CS(=O)(=O)c1ccc(/C(=N/N=C(N)N)c2ccc(F)cc2)cc1`, the growth was 88.3% in the test on NCI-H23 lung; 91% in the test with NCI-H226 lung; 119% with NCI-H322M lung; 95.7% in the test on HOP-62 NSCLC; 92.7% in the test with NCI-H460 lung; 94.4% in the test on HOP-92 NSCLC. The growth in the test with NCI-H522 lung is 81.2%; in the test on A549/ATCC NSCLC it was 80.8%; with 786-0 renal, 76.9%; in the test on COLO 205 colon, 88%; in the test with DU-145 prostate it was 106%; in the test on K-562 leukemia it was 25.1%. Also, the growth with MALME-3M melanoma was 97.4%; with MDA-MB-231 breast, 105%; with RXF 393 renal it was 86.1%; in the test with SF-268 CNS it was 78.9%; in the test with SF-295 CNS, 71%; with SF-539 CNS, 99.5%. Besides, the growth is 76.9% in the test with UACC-257 melanoma and 67.2% in the test with M14 melanoma.

As for `CC1=Cc2ccccc2OC12C=Cc1ccccc1O2` (stereo not given), the growth in the test with NCI-H23 lung was 86.5%; with NCI-H226 lung, 91.7%; in the test with NCI-H322M lung, 89.7%; in the test with HOP-62 NSCLC, 89.5%; with NCI-H460 lung it was 104%; in the test with HOP-92 NSCLC, 98.6%. The growth in the test on NCI-H522 lung is 97.2%; with A549/ATCC NSCLC it was 104%; with 786-0 renal, 105%; with COLO 205 colon, 110%; in the test on DU-145 prostate, 119%; in the test with K-562 leukemia, 92.3%. Further, the growth in the test on MALME-3M melanoma was 98.7%; in the test on MDA-MB-231 breast it was 89.8%; in the test with RXF 393 renal it was 97.8%; in the test on SF-268 CNS it was 98.8%; in the test on SF-295 CNS, 97.2%; in the test on SF-539 CNS, 97.8%. For the same molecule, the growth in the test with UACC-257 melanoma is 114%; with M14 melanoma, 107%.

For `COc1cc(C(=O)c2cc(C(C)=O)c3c(C)cccn23)cc(OC)c1OC`, the growth was 101% in the test with NCI-H23 lung; 89.9% with NCI-H226 lung; 98.5% in the test on NCI-H322M lung; 99.5% in the test with HOP-62 NSCLC; 102% with NCI-H460 lung; 110% with HOP-92 NSCLC. Besides, the growth in the test on NCI-H522 lung is 90.2%; in the test with A549/ATCC NSCLC it was 104%; in the test on 786-0 renal, 91%; in the test on COLO 205 colon it was 110%; in the test on DU-145 prostate it was 107%; in the test with K-562 leukemia, 94.6%. In addition, the growth in the test on MALME-3M melanoma is 89.1%; with MDA-MB-231 breast, 76.1%; with RXF 393 renal, 81.1%; with SF-268 CNS it was 106%; in the test on SF-295 CNS, 109%; in the test on SF-539 CNS, 97.5%. In addition, the growth in the test on UACC-257 melanoma was 98.2%; in the test with M14 melanoma, 96.1%.

On to `CCOC(=O)c1cccc(NC2=C(Cl)C(=O)C(C)=C(C)C2=O)c1`, for which the growth in the test on NCI-H23 lung is 91.9%; with NCI-H226 lung it was 100%; with NCI-H322M lung, 105%; in the test on HOP-62 NSCLC, 103%; in the test with NCI-H460 lung, 101%; with HOP-92 NSCLC, 54.2%. The growth is 95% with NCI-H522 lung; 102% in the test with A549/ATCC NSCLC; 105% in the test on 786-0 renal; 122% in the test with COLO 205 colon; 104% with DU-145 prostate; 0.169% (active) in the test with K-562 leukemia. The growth was 104% in the test with MALME-3M melanoma; 28% in the test with MDA-MB-231 breast; 102% with RXF 393 renal; 92.8% in the test with SF-268 CNS; 102% in the test on SF-295 CNS; 95.8% in the test on SF-539 CNS. Further, the growth with UACC-257 melanoma was 93.3%; with M14 melanoma, 100%.

On to `O=C(/C=C/c1cccc(F)c1)c1cccc(OCCCOc2cccc(C(=O)/C=C/c3cccc(F)c3)c2)c1`, for which the growth is 49.2% in the test on NCI-H23 lung; 77% with NCI-H226 lung; 101% in the test with NCI-H322M lung; 132% with HOP-62 NSCLC; 96.1% in the test with NCI-H460 lung; 115% in the test with HOP-92 NSCLC. The growth in the test with NCI-H522 lung is 83.2%; in the test with A549/ATCC NSCLC, 69.8%; with 786-0 renal, 51%; with COLO 205 colon, 82.2%; in the test with DU-145 prostate it was 86.6%; in the test with K-562 leukemia, 21.7%. Also, the growth was 99.4% with MALME-3M melanoma; 81% in the test with MDA-MB-231 breast; 70.1% in the test on RXF 393 renal; 92.1% with SF-268 CNS; -19.8% (active) in the test with SF-295 CNS; 92.3% with SF-539 CNS. Also, the growth was 107% with UACC-257 melanoma and 92% in the test with M14 melanoma.

`CNC(=O)c1cc(N2CCc3cc(NC(=O)Nc4ccc(N5CCN(C)CC5)c(C(F)(F)F)c4)ccc32)ccn1`: the growth was 88.4% with NCI-H23 lung; 99.4% in the test with NCI-H226 lung; 96.6% in the test on NCI-H322M lung; 76.7% in the test with HOP-62 NSCLC; 62.6% in the test with NCI-H460 lung; 69% with HOP-92 NSCLC. In addition, the growth was 103% in the test on NCI-H522 lung; 68.6% with A549/ATCC NSCLC; 29.3% in the test with 786-0 renal; 104% with COLO 205 colon; 84.6% in the test with DU-145 prostate; 0.938% (active) in the test on K-562 leukemia. In addition, the growth was 67.8% with MALME-3M melanoma; 74.3% with MDA-MB-231 breast; -16% (active) with RXF 393 renal; 80.4% in the test with SF-268 CNS; -49.8% (active) with SF-295 CNS; 16.8% with SF-539 CNS. The growth in the test with UACC-257 melanoma is 104%; in the test on M14 melanoma, 61.6%.

In the case of `Cc1ccc(C)c(NC2=C(Cl)C(=O)c3nc(C)ccc3C2=O)c1`, the growth in the test on NCI-H23 lung was -38% (active); with NCI-H226 lung it was 10.5%; in the test on NCI-H322M lung it was 24.2%; in the test with HOP-62 NSCLC, 7.19% (active); in the test on NCI-H460 lung it was 48.9%; with HOP-92 NSCLC it was -13.8% (active). For the same molecule, the growth in the test on NCI-H522 lung was -35.9% (active); in the test on A549/ATCC NSCLC, 31%; with 786-0 renal it was 4.67% (active); with COLO 205 colon, 107%; with DU-145 prostate it was -76.4% (active); in the test with K-562 leukemia it was 1.06% (active). Moreover, the growth in the test on MALME-3M melanoma was -52.4% (active); in the test with MDA-MB-231 breast, -14.5% (active); in the test on RXF 393 renal, -43.5% (active); in the test on SF-268 CNS, -1.66% (active); with SF-295 CNS it was -24.1% (active); in the test on SF-539 CNS, -95.1% (active). The growth was -87.7% (active) in the test on UACC-257 melanoma and -55.8% (active) in the test on M14 melanoma.

In the case of `O=C1CSC(c2cn(-c3ccccc3)nc2-c2ccc(Cl)cc2)N1c1ccccc1` (stereo not given), the growth in the test with NCI-H23 lung is 96.9%; in the test on NCI-H226 lung it was 98.4%; with NCI-H322M lung, 112%; in the test on HOP-62 NSCLC it was 99.6%; in the test on NCI-H460 lung, 111%; in the test with HOP-92 NSCLC it was 100%. Also, the growth in the test with NCI-H522 lung is 95.7%; in the test with A549/ATCC NSCLC, 98.1%; in the test on 786-0 renal, 106%; in the test with COLO 205 colon, 120%; in the test on DU-145 prostate, 115%; with K-562 leukemia it was 109%. Further, the growth with MALME-3M melanoma was 115%; in the test on MDA-MB-231 breast, 107%; with RXF 393 renal, 126%; in the test with SF-268 CNS it was 109%; in the test on SF-295 CNS it was 99.5%; in the test on SF-539 CNS it was 99%. The growth is 102% with UACC-257 melanoma and 99.3% with M14 melanoma.
